Activity calls are given as the source filed them.
Target: Torsin-1A-interacting protein 2 (Homo sapiens) (UniProt Q8NFQ8)
Assay: LULL1 binders on small-molecule microarray, primary screen, cell lysate, human LULL1 lysate, 635/667 nm fluorescence (AID 1092);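 also: probe is lysate of COS7 cells overexpressing human LULL1; score merges per-feature 667 nm fluorescence with signal-to-noise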
Conditions: hLULL1 lysate binding, 635 nm fluorescence, higher = more signal

Sequence of Torsin-1A-interacting protein 2 (Homo sapiens) (Q8NFQ8 whole entry, looked up): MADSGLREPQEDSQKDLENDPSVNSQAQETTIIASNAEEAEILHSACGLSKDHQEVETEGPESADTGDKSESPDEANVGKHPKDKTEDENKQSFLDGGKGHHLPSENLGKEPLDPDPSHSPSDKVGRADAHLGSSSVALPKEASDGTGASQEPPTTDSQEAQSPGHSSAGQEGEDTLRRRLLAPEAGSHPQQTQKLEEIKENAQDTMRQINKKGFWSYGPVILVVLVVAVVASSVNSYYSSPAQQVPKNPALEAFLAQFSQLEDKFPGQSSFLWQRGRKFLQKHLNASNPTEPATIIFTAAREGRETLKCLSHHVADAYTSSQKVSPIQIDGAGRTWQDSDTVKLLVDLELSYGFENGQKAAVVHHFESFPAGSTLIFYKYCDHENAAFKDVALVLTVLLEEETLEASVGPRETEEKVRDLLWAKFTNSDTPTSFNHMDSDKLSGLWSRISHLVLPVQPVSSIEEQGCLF

Row | Compound | composite z-score
1 | CCCNC(=O)OC[C@H]1O[C@H](CCON=C(C)CCN2CCc3nc(CC)c(CC)cc3C2)C=C[C@@H]1Oc1ccc(OC)cc1 | 0.73
2 | COc1cccc([C@H]2Oc3ccc(OC)cc3C(=NO[C@H](C)c3cn([C@H](CO)Cc4ccccc4)nn3)[C@@H]2O)c1 | 0.202
3 | Cc1ccc(S(=O)(=O)n2c3ccccc3c3nnc(C(=O)c4ccccc4)nc32)cc1 | -0.0929
4 | CCOC(=O)[C@H](Cc1ccccc1)NC(=O)CCC1CC(OC(=O)NCc2ccc3c(c2)OCO3)CC2(CCCC(COC(=O)NCCc3ccccc3OC)O2)O1 (stereo partly specified) | 2.67
5 | Cn1c(=O)n2n(c1=O)[C@H]1[C@H](O)[C@@H]3O[C@@H]3C(=O)[C@H]1CC2 | 0.485
6 | C[C@@H]1CC[C@H]2C(=O)O[C@@H](Cc3ccccc3)CN2[C@H]1c1ccc(Br)cc1 | 1.16
7 | CCOC(=O)[C@H](CC(C)C)NC(=O)CCC1CC(OC(=O)NCCc2ccc(F)cc2)CC2(CCCC(COC(=O)NCCc3ccc(Cl)cc3)O2)O1 (stereo partly specified) | 1.97
8 | CO[C@H]1COC(=O)[C@H](C)NC(=O)CC=C[C@@H](C)[C@H](OC)COC(=O)[C@@H](OCc2ccccc2)C=C[C@@H]1C | -0.986
9 | C#CCCCON=C1C[C@@H](O)[C@@H](O)[C@@H]2[C@@H]3C(=O)N(c4ccc(F)cc4F)C(=O)[C@@H]3CC[C@H]12 | 2.13
10 | O=C1C[C@@H](O)[C@@H](O)[C@@H]2[C@@H]3C(=O)N(Cc4ccc5c(c4)OCO5)C(=O)[C@@H]3CC[C@H]12 | 0.443

Test system: not listed separately
Assay: E. coli growth modulation, two-sided OD650, primary screen, E. coli filamentation project, strain DRC41, 24 h (AID 1093);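 also: MC1000 strain lacking acrAB efflux and sulA so SOS filamentation is blocked; test concentration not given here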
Conditions: OD650, 24 h, higher = more signal, called active from +8 up or from −8 down

Row | Compound | z-score
11 | COc1ccc(O[C@H]2C=C[C@@H](c3ccccc3)O[C@@H]2CON=CC[C@@H]2C=C[C@H](OC(C)=O)[C@@H](COC(C)=O)O2)cc1 | 0.363 (inactive)
12 | CO[C@H]1COC(=O)CC=C[C@@H](C)[C@H](NS(=O)(=O)c2ccc(C)cc2)COC(=O)CCC[C@@H]1C | -0.0537 (inactive)
13 | CON=CC[C@@H]1C=C[C@H](OC(C)=O)[C@@H](COC(C)=O)O1 | -0.0614 (inactive)
14 | C=COC[C@@H]1CN2[C@@H](CC[C@@H](C)[C@@H]2c2ccc(Br)cc2)C(=O)O1 | -0.756 (inactive)
15 | O=C1[C@H]2[C@H]3[C@H](O)[C@H](O)CC(=NOCc4ccccc4)[C@@H]3CC[C@H]2C(=O)N1Cc1ccc2c(c1)OCO2 | 1.1 (inactive)
16 | COC(=O)NCC=Cc1nc(CCCO)co1 | 0.423 (inactive)
17 | CO[C@H]1COC(=O)CC=C[C@H](C)[C@@H](OC)COC(=O)[C@@H](C)COC(=O)CC=C[C@@H]1C | -0.176 (inactive)
18 | COC(=O)[C@@H]1CC[C@H](C)[C@@H](c2ccc(C)cc2)N1C(=O)c1ccc(C=NOC[C@@H](C)[C@H](OCc2ccccc2)C(C)C)cc1 | 0.862 (inactive)
19 | COC(=O)CC=C[C@@H](C)[C@@H](C=NO[C@@H]1O[C@H](COC(C)=O)[C@@H](OC(C)=O)[C@H](OC(C)=O)[C@H]1OC(C)=O)NS(=O)(=O)c1ccc(C)cc1 | -1.32 (inactive)
20 | CCOC(=O)[C@H](CC(C)C)NC(=O)CCC1CC(OC(=O)NCc2cccc3ccccc23)CC2(CCCC(COC(=O)NCCOc3ccccc3)O2)O1 (stereo partly specified) | 0.0653 (inactive)
21 | COc1cccc([C@H]2Oc3ccc(OC)cc3C(=NO[C@@H](C)c3cn([C@H](CO)Cc4ccccc4)nn3)[C@@H]2O)c1 | -0.486 (inactive)
22 | COC(=O)CC=C[C@@H](C)[C@@H](C=NOC[C@H]1O[C@H](c2ccccc2)C=C[C@@H]1Oc1ccc(OC)cc1)NS(=O)(=O)c1ccc(C)cc1 | -0.513 (inactive)
23 | C=CC1=C[C@H](O)[C@@H]2O[C@@H]2C12OCCCO2 | -0.0339 (inactive)
24 | COC(=O)CC=C[C@@H](C)[C@H](OCc1cccc(-c2ccccc2)c1)C1CCCCC1 | 0.109 (inactive)
25 | CC(C)CON=C1C[C@@H](O)[C@@H](O)[C@@H]2[C@@H]3C(=O)N(Cc4ccc5c(c4)OCO5)C(=O)[C@@H]3CC[C@H]12 | 0.396 (inactive)
26 | COc1ccc(O[C@H]2C=C[C@@H](c3ccccc3)O[C@@H]2CON=C(C)C)cc1 | 0.511 (inactive)
27 | COC(=O)CC=C[C@@H](C)[C@@H](C=NOC(C)CN1CCCc2nc(C)c(C)cc21)OC (stereo partly specified) | -0.64 (inactive)
28 | CC(C)(C)N1C(=O)[C@H]2[C@H]3[C@H](O)[C@H](O)CC(=NO[C@@H]4O[C@H](CO)[C@@H](O)[C@H](O)[C@H]4O)[C@H]3CC[C@H]2C1=O | -0.864 (inactive)

Row | Compound | z-score
29 | C#CCCCON=C1C[C@@H](O)[C@@H](O)[C@@H]2[C@@H]3C(=O)N(C(C)(C)C)C(=O)[C@@H]3CC[C@H]12 | 0.216 (inactive)
30 | CCOC(=O)NN=C1C[C@@H](O)[C@@H](O)[C@@H]2[C@@H]3C(=O)N([C@@H](C)c4ccccc4)C(=O)[C@@H]3CC[C@H]12 | 0.352 (inactive)
31 | COC(=O)[C@@H]1CC[C@H](C)[C@@H](c2ccc(C)cc2)N1C(=O)c1ccc(C=NO[C@H](C)c2cn([C@H](CO)Cc3ccccc3)nn2)cc1 | -0.551 (inactive)
32 | CCOC(=O)CCN1C(=O)[C@H]2[C@H]3[C@H](O)[C@H](O)CC(=NNC(=O)OCc4ccccc4)[C@@H]3CC[C@H]2C1=O | 0.826 (inactive)
33 | CC(C)=CCCC(C)=CCON=C1C[C@@H](O)[C@@H](O)[C@@H]2[C@@H]3C(=O)N(c4ccc(F)cc4F)C(=O)[C@@H]3CC[C@@H]12 | 1.34 (inactive)
34 | CCc1cc2c(nc1CC)CCN(CCC(C)=NO[C@H](C)c1cn([C@H](CO)Cc3ccccc3)nn1)C2 | -0.0004 (inactive)
35 | COC(=O)[C@H](C)NC(=O)CCC1CC(OC(=O)NCCc2ccc(F)cc2)CC2(CCCC(COC(=O)NCCC(C)C)O2)O1 (stereo partly specified) | -0.641 (inactive)
36 | CCN1C(=O)[C@@H]2[C@H]3C(=CC[C@@H]2C1=O)C1(OCCCO1)[C@H]1O[C@H]1[C@H]3O | -0.0556 (inactive)
37 | CCCNC(=O)OC[C@H]1O[C@H](CCON=C(C)CCN2CCc3nc(CC)c(CC)cc3C2)C=C[C@@H]1Oc1ccc(OC)cc1 | 0.004 (inactive)
38 | COc1cccc([C@H]2Oc3ccc(OC)cc3C(=NO[C@H](C)c3cn([C@H](CO)Cc4ccccc4)nn3)[C@@H]2O)c1 | 0.928 (inactive)
39 | Cc1ccc(S(=O)(=O)n2c3ccccc3c3nnc(C(=O)c4ccccc4)nc32)cc1 | 0.878 (inactive)
40 | CCOC(=O)[C@H](Cc1ccccc1)NC(=O)CCC1CC(OC(=O)NCc2ccc3c(c2)OCO3)CC2(CCCC(COC(=O)NCCc3ccccc3OC)O2)O1 (stereo partly specified) | -0.324 (inactive)
41 | Cn1c(=O)n2n(c1=O)[C@H]1[C@H](O)[C@@H]3O[C@@H]3C(=O)[C@H]1CC2 | 0.442 (inactive)
42 | C[C@@H]1CC[C@H]2C(=O)O[C@@H](Cc3ccccc3)CN2[C@H]1c1ccc(Br)cc1 | -0.529 (inactive)
43 | CCOC(=O)[C@H](CC(C)C)NC(=O)CCC1CC(OC(=O)NCCc2ccc(F)cc2)CC2(CCCC(COC(=O)NCCc3ccc(Cl)cc3)O2)O1 (stereo partly specified) | -0.296 (inactive)
44 | CO[C@H]1COC(=O)[C@H](C)NC(=O)CC=C[C@@H](C)[C@H](OC)COC(=O)[C@@H](OCc2ccccc2)C=C[C@@H]1C | 0.786 (inactive)
45 | C#CCCCON=C1C[C@@H](O)[C@@H](O)[C@@H]2[C@@H]3C(=O)N(c4ccc(F)cc4F)C(=O)[C@@H]3CC[C@H]12 | 0.534 (inactive)
46 | O=C1C[C@@H](O)[C@@H](O)[C@@H]2[C@@H]3C(=O)N(Cc4ccc5c(c4)OCO5)C(=O)[C@@H]3CC[C@H]12 | 0.378 (inactive)

From PubChem BioAssay
